The text below walks through data of PubChem BioAssay (Tox21).

Experiment [1] can be described thus: qHTS assay for small molecule agonists of the p53 signaling pathway (AID 651631; calls by dose curve; further: nearly all actives have a fitted effect of over 15% in size). The procedure, abridged: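 HCT-116 cells carrying a stable p53 response element–beta-lactamase reporter were plated, rested 5 h at 37 °C, then exposed to compound in DMSO for 16 h at 37 °C; reporter activity was read as FRET substrate fluorescence after 2 h at room temperature.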
(In general: qHTS replaces the single test concentration by a dilution series.)

Experiment [2] in a line: qHTS assay for small molecules that induce genotoxicity in human embryonic kidney cells expressing luciferase-tagged ATAD5 (AID 651632). Further: nearly all actives have a fitted effect of over 15% in size. An outline of the steps:
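A rise in luciferase signal from ATAD5-tagged HEK293T cells marks genetic stress. Cells were exposed to compounds for 16 hr at 37C, 5% CO2, then luciferase was quantified after a 30 min room-temperature incubation with Amplite.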

Experiment [3] is described as follows: qHTS assay for small molecule agonists of the p53 signaling pathway - cell viability (AID 651633; calls by dose curve; further: series mostly up to about 83 µM; nearly all actives have a fitted effect of over 30% in size). An outline of the steps: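 p53RE-bla cells were treated with compound for 16 hours at 37 C. Cytotoxicity was then measured as CellTiter-Glo luminescence after 30 min at room temperature.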
Experiment [4] can be described thus: qHTS assay for small molecules that induce genotoxicity in human embryonic kidney cells expressing luciferase-tagged ATAD5 - cell viability (AID 651634; calls by dose curve; further: nearly all actives have a fitted effect of over 25% in size). An outline of the steps: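 Cytotoxicity counter-readout: after 15.5 hr compound treatment at 37C, live-cell protease activity in ATAD5-luciferase HEK293T cells measured by CellTiter-Fluor fluorescence, 30 min development at 37C.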

Experiment [5] can be described thus: qHTS assay for small molecule disruptors of the mitochondrial membrane potential - cell viability (AID 720634; calls by dose curve; further: nearly all actives have a fitted effect of over 20% in size; further: potency means the concentration at half of the fitted maximal effect). An outline of the steps:
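Cytotoxicity was quantified from ATP content by CellTiter-Glo luminescence in the same wells as the MMP dye read-out. HepG2 (2,000 cells/well) were plated overnight and exposed to compounds for 1 hr at 37 C.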

A short description of experiment [6]: qHTS assay for small molecule disruptors of the mitochondrial membrane potential (AID 720635). Further: potency means the concentration at half of the fitted maximal effect. The procedure, abridged: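 HepG2 cells exposed to compound 1 hr at 37C, then Mito-MPS dye 30 min. Ratio read of aggregate (540/590 nm) versus monomer (490/535 nm) fluorescence.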
A short description of experiment [7]: qHTS assay to test for compound auto fluorescence at 590 nm (red) in HepG2 cells (AID 720674). An outline of the steps: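 HepG2 cells, 2,000 per well in MEM with 10% FBS, attached overnight at 37 C, then got 23 nL compound or DMSO. After 1 hr at 37 C, 5% CO2, red fluorescence was read at 540/590 nm against Rose Bengal sodium as reference.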
A short description of experiment [8]: qHTS assay to test for compound auto fluorescence at 535 nm (green) in HepG2 cells (AID 720675).
Experiment [9] can be described thus: qHTS assay to test for compound auto fluorescence at 590 nm (red) in HEK293 cells (AID 720679). The procedure, abridged: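 HEK293 cells (2,000/well, 10% dialyzed FBS) attached 4-5 hr, then dosed with compound or DMSO and incubated overnight at 37C, 5% CO2. Red fluorescence read at 540/590 nm, Rose Bengal sodium as reference fluorophore.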
Experiment [10] in a line: qHTS assay to test for compound auto fluorescence at 460 nm (blue) in HEK293 cells (AID 720678). An outline of the steps: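 HEK293 cells (2,000/well, medium with 10% dialyzed FBS) attached 4-5 hr, then exposed to compound overnight at 37C, 5% CO2. Blue fluorescence read at 405/460 nm, with triamterene as reference fluorophore.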

The structures appear in SMILES notation. Unmarked numbers belong to inactive results. Inconclusive results are not listed. Calls of active or inactive are those of the source. Unless noted, the call rests on the fitted dose curve; in most records, active means well fitted curve in the direction sought with a large enough effect in the repeat runs; inconclusive means weak or mixed curves; inactive means no such curve, though single readings can be large; an effect the other way counts as inactive or inconclusive.
On the % scale 0 is the no-effect control and ±100 the full control effect.

As to `CC(CCC(=O)O)C(=O)O` (centres undefined), the Potency result in [1], in [2], in [3], in experiment [4], in experiment [5] and in [6] was “inactive” in each case. The result in experiment [7], in [8] and in experiment [9] was inactive.
On to `Cc1[nH]cnc1CN1CCc2c(c3ccccc3n2C)C1=O`, for which the Potency result in experiment [1], in [2], in experiment [3], in [4], in experiment [5] and in [6] was “inactive” throughout. Moreover, the Potency entry in experiment [10] was “inactive”. Besides, the call in experiment [8] and in experiment [9] was inactive.
In the case of `O=C1CCCCCCCCCCOCCCCO1`, the Potency entry in [1], in experiment [2], in experiment [3], in [4], in experiment [5] and in experiment [6] was “inactive” throughout. Moreover, the Potency result in experiment [10] was “inactive”. Further, the compound was called inactive in experiment [7], in experiment [8] and in [9].
In the case of `O=C(O)c1ccc(OCCCOc2ccc(C(=O)O)cc2)cc1`, the Potency result in experiment [1], in experiment [2], in [3], in experiment [4], in experiment [5] and in [6] was “inactive” each time. Besides, the Potency result in experiment [10] is “inactive”. In addition, the result in [7], in [8] and in experiment [9] was inactive.
Take `CC(C)(O)c1ccc(CNC(=O)c2cccnc2Oc2ccc3nonc3c2)cc1`: the Potency result in [1], in experiment [2], in experiment [3], in experiment [4], in experiment [5] and in experiment [6] was “inactive” in each case. For the same compound, the Potency entry in experiment [10] was “inactive”. The compound was called inactive in [7], in experiment [8] and in experiment [9].
Regarding `C=C1c2cccc(O)c2C(O)=C2C(=O)[C@]3(O)C(O)=C(C(N)=O)C(=O)[C@@H](N(C)C)[C@@H]3[C@@H](O)[C@H]12`, the Potency result in [1], in experiment [2], in experiment [3], in experiment [4], in [5] and in [6] was “inactive” each time. Also, in experiment [8], the fluorescence, % of fluorescein control was -0.0181% [at 18.6 µM]. For the same compound, in [10], the fluorescence, % of triamterene is 1.67% [at 18.6 µM]. Moreover, the fluorescence, % of fluorescent control in [9] is 0.604% [at 18.6 µM].
Consider `CCCCCCCCN`, for which the Potency entry in [1], in experiment [2], in [3], in experiment [4], in experiment [5] and in experiment [6] was “inactive” throughout. Further, the compound was classed as inactive in [7], in experiment [8] and in [9].
As to `Cc1cc(C)cc(N)c1`, the Potency result in experiment [1], in experiment [2], in experiment [3], in experiment [4], in experiment [5] and in experiment [6] was “inactive” throughout. The Potency entry in experiment [10] is “inactive”. Besides, the compound was called inactive in experiment [7], in experiment [8] and in experiment [9].
For the compound `CC[N+](CC)(CCNC(=O)C(=O)NCC[N+](CC)(CC)Cc1ccccc1Cl)Cc1ccccc1Cl`, the Potency result in experiment [1], in experiment [2], in [3], in experiment [4], in experiment [5] and in experiment [6] was “inactive” in each case. In experiment [10], the Potency entry was “inactive”. Further, the compound was called inactive in [7] and in experiment [9].
With `CC(CO)CO`, the Potency entry in [1], in experiment [2], in experiment [3], in experiment [4], in experiment [5] and in experiment [6] was “inactive” throughout. In addition, the Potency result in experiment [10] was “inactive”. The call in [8] and in experiment [9] was inactive.
Regarding `C[C@@H](O)[C@H]1C(=O)N2C(C(=O)O)=C([C@H]3CCCO3)S[C@H]12`, the Potency entry in experiment [1], in [2], in [3], in experiment [4], in [5] and in experiment [6] was “inactive” throughout. Moreover, the Potency entry in experiment [10] is “inactive”. For the same compound, the call in experiment [7], in experiment [8] and in experiment [9] was inactive.
With `O=C(O)C[C@H](NC(=O)OCc1ccccc1)C(=O)O`, the Potency result in [1], in [2], in [3], in experiment [4], in [5] and in experiment [6] was “inactive” throughout. In experiment [10], the Potency entry was “inactive”. For the same compound, the call in experiment [7] and in experiment [9] was inactive.
Regarding `Nc1ncnc2c1ncn2[C@H]1CC[C@@H](CO)O1`, the Potency result in [1], in experiment [2], in [3], in experiment [4], in experiment [5] and in experiment [6] was “inactive” each time. The outcome in experiment [7], in [8] and in experiment [9] was inactive.
In the case of `CCOC(=O)[C@H](CCc1ccccc1)N[C@@H](C)C(=O)N(CC(=O)O)C1Cc2ccccc2C1`, the Potency result in experiment [1], in experiment [2], in [3], in [4], in [5] and in [6] was “inactive” in each case. The Potency entry in experiment [10] is “inactive”. The call in experiment [8] and in experiment [9] was inactive.
On to `CCOC(=O)c1ccc(I)cc1`, for which the Potency entry in [1], in experiment [2], in experiment [3], in [4], in experiment [5] and in [6] was “inactive” in each case. In addition, the Potency entry in experiment [10] is “inactive”. The compound was called inactive in experiment [7], in [8] and in experiment [9].
For `c1csc(SSc2cccs2)c1`, the Potency entry in [1], in experiment [2], in [3], in experiment [4], in experiment [5] and in experiment [6] was “inactive” throughout. Besides, the Potency entry in [10] is “inactive”. The compound was classed as inactive in experiment [7], in experiment [8] and in experiment [9].
Regarding `CCOC(=O)c1ccc(OCCN2C[C@H](O)[C@@H](O)[C@H](O)[C@H]2CO)cc1`, the Potency entry in experiment [1], in experiment [2], in experiment [3], in experiment [4], in experiment [5] and in [6] was “inactive” each time. For the same compound, the Potency result in [10] is “inactive”. For the same compound, the result in [7], in experiment [8] and in experiment [9] was inactive.
In the case of `CC(C)(C)C(=O)C(=O)O`, the Potency entry in experiment [1], in experiment [2], in [3], in experiment [4], in [5] and in experiment [6] was “inactive” each time. For the same compound, the Potency entry in [10] was “inactive”. Further, the call in experiment [7] and in experiment [9] was inactive.
Consider `Clc1ccc(Nc2nnc(Cc3ccncc3)c3ccccc23)cc1`, for which the Potency result in experiment [1], in experiment [2], in experiment [3], in experiment [4] and in [10] was “inactive” throughout. Further, the Potency in experiment [5] was 18.8 µM (active); in experiment [6] it was 26.6 µM (active). The compound was classed as inactive in experiment [7], in experiment [8] and in [9].
As to `CCCCCCCC/C=C\CCCCCCCCCCCC(=O)O`, the Potency entry in experiment [1], in [2], in [3], in experiment [4], in experiment [5] and in [6] was “inactive” throughout. For the same compound, the Potency entry in experiment [10] is “inactive”. Besides, the outcome in [8] and in experiment [9] was inactive.
Regarding `C=C1C[C@@]23CC[C@H]4[C@@](C)(CCC[C@@]4(C)C(=O)O[C@@H]4O[C@H](CO)[C@@H](O)[C@H](O)[C@H]4O)[C@@H]2CC[C@]1(O[C@@H]1O[C@H](CO)[C@@H](O)[C@H](O[C@@H]2O[C@H](CO)[C@@H](O)[C@H](O)[C@H]2O)[C@H]1O[C@@H]1O[C@H](CO)[C@@H](O)[C@H](O)[C@H]1O)C3`, the Potency result in [1], in [2], in [3], in experiment [4], in experiment [5] and in experiment [6] was “inactive” each time. For the same compound, the Potency entry in experiment [10] is “inactive”. In addition, the outcome in experiment [7], in [8] and in [9] was inactive.
Consider `Cc1ccco1`, for which the Potency entry in experiment [1], in experiment [2], in [3], in experiment [4], in experiment [5] and in experiment [6] was “inactive” throughout. In experiment [10], the Potency result was “inactive”. The compound was classed as inactive in experiment [7], in experiment [8] and in experiment [9].
